Laboratory results published in PubChem BioAssay (NCI).
The panel holds about 83,000 compounds, 20% with a hit somewhere; the sample as a whole holds those more often.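 Activity criterion: percent growth below 10, measured after cells in 96-well plates were exposed to a single compound concentration for 48 hours.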 The source made the active and inactive calls.

Legend:
Assay in all cases: NCI-60 one-dose screen, 48 h (100 = growth as untreated, 0 = no growth, -100 = all killed)
Settings in all cases: 10 µM unless noted
EKVX NSCLC = test system: EKVX NSCLC
SN12C renal = test system: SN12C renal
UO-31 renal = test system: UO-31 renal
TK-10 renal = test system: TK-10 renal
ACHN renal = test system: ACHN renal
A498 renal = test system: A498 renal
CCRF-CEM leukemia = test system: CCRF-CEM leukemia
MOLT-4 leukemia = test system: MOLT-4 leukemia
SR leukemia = test system: SR leukemia
RPMI-8226 leukemia = test system: RPMI-8226 leukemia
OVCAR-8 ovarian = test system: OVCAR-8 ovarian
OVCAR-5 ovarian = test system: OVCAR-5 ovarian
OVCAR-4 ovarian = test system: OVCAR-4 ovarian
SK-OV-3 ovarian = test system: SK-OV-3 ovarian
IGROV1 ovarian = test system: IGROV1 ovarian
OVCAR-3 ovarian = test system: OVCAR-3 ovarian
HS 578T breast = test system: HS 578T breast
NCI/ADR-RES ovarian = test system: NCI/ADR-RES ovarian
T-47D breast = test system: T-47D breast
CAKI-1 renal = test system: CAKI-1 renal

Measured: growth

Cc1ccc(-c2nc(C(Cl)Cl)nc3cc(-c4ccccc4)nn23)cc1
active: EKVX NSCLC -0.218% | ACHN renal -59.8% | A498 renal -31.3% | SR leukemia 1.15% | RPMI-8226 leukemia 6.1% | OVCAR-5 ovarian -8.77% | OVCAR-4 ovarian -24% | SK-OV-3 ovarian -32.4% | OVCAR-3 ovarian -42.7% | HS 578T breast 1.87%
inactive: SN12C renal 51.4% | UO-31 renal 45.3% | TK-10 renal 23.7% | CCRF-CEM leukemia 37.8% | MOLT-4 leukemia 10.4% | OVCAR-8 ovarian 10.3% | IGROV1 ovarian 29.3% | NCI/ADR-RES ovarian 13.5% | T-47D breast 51%

C#Cc1nc(C2=C(C)C(OC(=O)CCC(=O)O)CC2)cs1 (configuration not stated)
inactive: EKVX NSCLC 99.2% | SN12C renal 101% | TK-10 renal 157% | ACHN renal 103% | CCRF-CEM leukemia 93.9% | MOLT-4 leukemia 106% | SR leukemia 64.1% | RPMI-8226 leukemia 102% | OVCAR-8 ovarian 99.3% | OVCAR-5 ovarian 125% | OVCAR-4 ovarian 108% | SK-OV-3 ovarian 125% | OVCAR-3 ovarian 121% | HS 578T breast 92.5% | NCI/ADR-RES ovarian 89.7% | T-47D breast 98%
active: UO-31 renal -19.3% | IGROV1 ovarian 5.79%

COc1ccc(C(=O)/C=C/c2ccc(OCc3ccc(C)cc3)c(OC)c2)cc1OC
active: SR leukemia 9.97% | RPMI-8226 leukemia 8.56%
inactive: EKVX NSCLC 61.4% | SN12C renal 75.9% | UO-31 renal 58.6% | TK-10 renal 117% | ACHN renal 75.8% | CCRF-CEM leukemia 32.2% | MOLT-4 leukemia 29.4% | OVCAR-8 ovarian 49.1% | OVCAR-5 ovarian 95.4% | OVCAR-4 ovarian 60.9% | SK-OV-3 ovarian 100% | IGROV1 ovarian 84% | OVCAR-3 ovarian 76.8% | HS 578T breast 91.4% | NCI/ADR-RES ovarian 53.7% | T-47D breast 45.6%

COC(=O)C1CCCN(S(=O)(=O)/N=C2\NC(=O)NC2=C(Cl)Cl)C1 (configuration not stated)
inactive: EKVX NSCLC 104% | SN12C renal 102% | UO-31 renal 92.2% | TK-10 renal 74.6% | CAKI-1 renal 102% | CCRF-CEM leukemia 58% | MOLT-4 leukemia 96.3% | SR leukemia 28.6% | OVCAR-8 ovarian 105% | OVCAR-5 ovarian 130% | OVCAR-4 ovarian 119% | SK-OV-3 ovarian 106% | IGROV1 ovarian 107% | OVCAR-3 ovarian 122% | HS 578T breast 110% | NCI/ADR-RES ovarian 111% | T-47D breast 68.2%

Cn1cc(-c2cc(N)n3nc(-c4cn(C)c5ccc(F)cc45)cc3n2)c2cc(F)ccc21
inactive: EKVX NSCLC 93.5% | SN12C renal 11.8% | UO-31 renal 21.2% | TK-10 renal 48.7% | CAKI-1 renal 56.5% | A498 renal 72.6% | OVCAR-8 ovarian 20% | OVCAR-5 ovarian 88.5% | OVCAR-4 ovarian 23.6% | SK-OV-3 ovarian 128% | IGROV1 ovarian 42.7% | HS 578T breast 18.5% | NCI/ADR-RES ovarian 66.5% | T-47D breast 22.5%
active: CCRF-CEM leukemia 3.2% | MOLT-4 leukemia 3.58% | SR leukemia -16.2% | OVCAR-3 ovarian -0.991%

Cc1nc(-c2cc3ccccc3oc2=O)ccc1C(=O)/C=C/c1ccc(N2CCOCC2)cc1
inactive: EKVX NSCLC 86.6% | SN12C renal 83.8% | UO-31 renal 83.9% | ACHN renal 70.9% | CAKI-1 renal 65.1% | A498 renal 75.2% | CCRF-CEM leukemia 72.4% | MOLT-4 leukemia 66.1% | SR leukemia 26% | RPMI-8226 leukemia 93.4% | OVCAR-8 ovarian 81% | OVCAR-5 ovarian 101% | OVCAR-4 ovarian 72.4% | SK-OV-3 ovarian 88.7% | IGROV1 ovarian 82.6% | OVCAR-3 ovarian 87% | HS 578T breast 59.7% | NCI/ADR-RES ovarian 67.3% | T-47D breast 80.2%

O=C(N/N=C/c1ccc[nH]1)c1[nH]c2ccc(Br)cc2c1-c1ccccc1
inactive: EKVX NSCLC 24.4% | SN12C renal 28.7% | UO-31 renal 12.3% | TK-10 renal 44.5% | ACHN renal 12.2% | OVCAR-8 ovarian 13% | OVCAR-5 ovarian 43.7% | OVCAR-4 ovarian 33.2% | SK-OV-3 ovarian 36.7% | OVCAR-3 ovarian 22.2% | HS 578T breast 29.5% | NCI/ADR-RES ovarian 14.8% | T-47D breast 14.1%
active: CCRF-CEM leukemia 5.27% | MOLT-4 leukemia 5.94% | SR leukemia 1.89% | RPMI-8226 leukemia -1.05% | IGROV1 ovarian 8.52%

CCCSc1nc(Nc2ccc(/C(C)=N\NC(N)=S)cc2)c(C#N)c(-c2ccc(OC)cc2)n1
inactive: EKVX NSCLC 74.8% | SN12C renal 33.5% | UO-31 renal 28.3% | TK-10 renal 33.4% | ACHN renal 47.2% | A498 renal 101% | CCRF-CEM leukemia 89.2% | MOLT-4 leukemia 80.4% | SR leukemia 74.2% | RPMI-8226 leukemia 71.9% | OVCAR-8 ovarian 30.7% | OVCAR-5 ovarian 94.5% | OVCAR-4 ovarian 28% | IGROV1 ovarian 81% | OVCAR-3 ovarian 67.3% | HS 578T breast 25.3% | NCI/ADR-RES ovarian 56% | T-47D breast 86.6%

NS(=O)(=O)c1cccc(Nc2nc(SCC(=O)c3ccc([N+](=O)[O-])cc3)nc3ccccc23)c1
active: MOLT-4 leukemia -6.08% | RPMI-8226 leukemia -9.57%
inactive: EKVX NSCLC 70.9% | SN12C renal 56.9% | UO-31 renal 40.5% | TK-10 renal 95.6% | CAKI-1 renal 27.6% | CCRF-CEM leukemia 12% | SR leukemia 17.5% | OVCAR-8 ovarian 24.1% | OVCAR-5 ovarian 108% | OVCAR-4 ovarian 43% | SK-OV-3 ovarian 73.5% | IGROV1 ovarian 16.6% | OVCAR-3 ovarian 36.5% | HS 578T breast 65.6% | NCI/ADR-RES ovarian 72.7% | T-47D breast 10.8%

CC1=C(C)C(=O)C(Nc2ccccc2)=C(Cl)C1=O
inactive: EKVX NSCLC 55.2% | SN12C renal 91.1% | UO-31 renal 98.8% | TK-10 renal 128% | CAKI-1 renal 96.1% | A498 renal 91.2% | MOLT-4 leukemia 12.7% | SR leukemia 62.9% | RPMI-8226 leukemia 53.6% | OVCAR-8 ovarian 94.9% | OVCAR-5 ovarian 104% | OVCAR-3 ovarian 102% | HS 578T breast 101%
active: CCRF-CEM leukemia 5.28% | OVCAR-4 ovarian -97.9% | IGROV1 ovarian 9.69% | T-47D breast -38.9%

COc1cc(OC)c(S(=O)(=O)NNC(=O)c2ccncc2)cc1C(=O)/C=C/c1ccc(C)cc1
active: CCRF-CEM leukemia 8.66%
inactive: EKVX NSCLC 85.7% | SN12C renal 95.8% | UO-31 renal 77.5% | TK-10 renal 145% | MOLT-4 leukemia 42.2% | SR leukemia 21.9% | RPMI-8226 leukemia 20.3% | OVCAR-8 ovarian 88.3% | OVCAR-5 ovarian 110% | OVCAR-4 ovarian 91.3% | SK-OV-3 ovarian 101% | IGROV1 ovarian 72.7% | OVCAR-3 ovarian 81% | HS 578T breast 80.5% | NCI/ADR-RES ovarian 107% | T-47D breast 72.7%

Cc1cc(C(NC(=O)CCCCCNc2cccc3c2C(=O)N(C2CCC(=O)NC2=O)C3=O)c2cccnc2)c(O)c2ncccc12 (configuration not stated)
inactive: EKVX NSCLC 34.3% | SN12C renal 20.1% | UO-31 renal 18.7% | TK-10 renal 19.2% | CAKI-1 renal 14.2% | SR leukemia 11.6% | RPMI-8226 leukemia 14.6% | OVCAR-8 ovarian 11.1% | OVCAR-5 ovarian 49.8% | OVCAR-4 ovarian 19.4% | OVCAR-3 ovarian 14.2% | NCI/ADR-RES ovarian 79.6% | T-47D breast 12.1%
active: CCRF-CEM leukemia -4.83% | MOLT-4 leukemia 1.29% | IGROV1 ovarian 9.13% | HS 578T breast 1.22%

Cc1sc2nc(NCc3ccccc3Cl)[nH]c(=O)c2c1C
inactive: EKVX NSCLC 98.1% | SN12C renal 93.8% | UO-31 renal 94.5% | TK-10 renal 112% | ACHN renal 94.8% | A498 renal 81.3% | CCRF-CEM leukemia 65.3% | MOLT-4 leukemia 69.7% | SR leukemia 50.2% | RPMI-8226 leukemia 82.8% | OVCAR-8 ovarian 88.1% | OVCAR-5 ovarian 102% | OVCAR-4 ovarian 101% | SK-OV-3 ovarian 114% | IGROV1 ovarian 90.6% | OVCAR-3 ovarian 123% | HS 578T breast 99% | NCI/ADR-RES ovarian 104% | T-47D breast 94.6%

CCN1CCN(/C(=N\c2sc(-c3ccccc3)nc2-c2ccccc2)c2ccccc2)CC1
inactive: EKVX NSCLC 78.8% | SN12C renal 76.2% | UO-31 renal 64.5% | TK-10 renal 94.1% | ACHN renal 88.8% | A498 renal 113% | CCRF-CEM leukemia 68.1% | MOLT-4 leukemia 60.7% | SR leukemia 52.8% | RPMI-8226 leukemia 57.7% | OVCAR-8 ovarian 97.1% | OVCAR-5 ovarian 91.8% | OVCAR-4 ovarian 31.8% | SK-OV-3 ovarian 99.5% | IGROV1 ovarian 92.9% | OVCAR-3 ovarian 87.2% | HS 578T breast 92.2% | NCI/ADR-RES ovarian 82.1% | T-47D breast 63.7%

O=C(N/N=C/c1ccc(Br)s1)c1[nH]c2ccc(Br)cc2c1-c1ccccc1
inactive: EKVX NSCLC 40.9% | SN12C renal 56.3% | UO-31 renal 48.6% | TK-10 renal 109% | ACHN renal 26.7% | MOLT-4 leukemia 14.2% | SR leukemia 10.1% | OVCAR-5 ovarian 52% | OVCAR-4 ovarian 71.1% | SK-OV-3 ovarian 40.6% | IGROV1 ovarian 18.1% | HS 578T breast 23.6% | NCI/ADR-RES ovarian 16.6% | T-47D breast 75.7%
active: CCRF-CEM leukemia 9.08% | RPMI-8226 leukemia 5.48% | OVCAR-8 ovarian 2.61%

Clc1ccc2oc3c(NCCCn4ccnc4)c4ccccc4nc3c2c1
active: ACHN renal 9.12% | MOLT-4 leukemia 7.69% | SR leukemia -5.22%
inactive: EKVX NSCLC 73.8% | SN12C renal 38.4% | UO-31 renal 30% | CAKI-1 renal 30.6% | A498 renal 14.3% | CCRF-CEM leukemia 19.4% | RPMI-8226 leukemia 37.6% | OVCAR-8 ovarian 43.4% | OVCAR-5 ovarian 50.1% | OVCAR-4 ovarian 63% | SK-OV-3 ovarian 93.9% | IGROV1 ovarian 36.5% | OVCAR-3 ovarian 76.7% | HS 578T breast 61.7% | NCI/ADR-RES ovarian 41.2% | T-47D breast 88.9%

O=C(c1ccc(Cl)cc1)C1[C@H](c2ccc(Cl)cc2)[C@@H](c2ccccc2)NC12C(=O)Nc1ccc(Br)cc12 (some centres not stated)
inactive: EKVX NSCLC 43.6% | UO-31 renal 28.5% | TK-10 renal 50.4% | ACHN renal 14.3% | A498 renal 59.2% | CCRF-CEM leukemia 36.8% | RPMI-8226 leukemia 18.2% | OVCAR-8 ovarian 38.3% | OVCAR-5 ovarian 52.8% | OVCAR-4 ovarian 44.6% | SK-OV-3 ovarian 101% | IGROV1 ovarian 35.9% | OVCAR-3 ovarian 25.5% | HS 578T breast 58.2% | NCI/ADR-RES ovarian 28.8% | T-47D breast 31.2%
active: SN12C renal -48.8% | MOLT-4 leukemia 6.17% | SR leukemia -5%
